Records with an inconclusive call do not appear. Calls of active or inactive are those of the source. Calls follow the shape of the dose curve; as a rule, active = well fitted curve in the direction sought with a large enough effect; inconclusive = small, poorly fitted or top-dose-only effect, or another doubt; inactive = no such curve, though single readings can be large or run the other way.
biological target: phosphoglycerate mutase (Leishmania major) (UniProt Q4Q090); assay: qHTS Validation Assay to Find Inhibitors of Phosphoglycerate Mutase (AID 504548); settings: biochemical enzyme activity; series mostly up to 57.5 µM
Excerpt: NIH Molecular Libraries Probe Production Network [MLPCN]
NIH Chemical Genomics Center [NCGC]
PI Name: Malcolm Walkinshaw, University of Edinburgh
Several species of the Trypanosomatidae family of parasitic protozoans cause a spectrum of diseases throughout the tropical and subtropical world. Sleeping sickness, caused by two subspecies of Trypanosoma brucei, is endemic to areas of sub-Saharan Africa, while Chagas disease, a manifestation of Trypanosoma cruzi infection, is prevalent throughout Central and South America. In addition, many species of Leishmania are responsible for a range of cutaneous and visceral diseases, causing ulcers, destructive lesions and kalaazar, a lethal infection of the viscera. Collectively, these organisms infect 30 million people worldwide (~500 million live in endemic areas), and account for ~130,000 deaths annually. Given their debilitating and prevalent nature, trypanosomatid parasites impose a heavy medical, economic and social burden on entire populations, primarily in the developing world. The problem is further exacerbated by the fact that existing treatments have progressed little in the past 50 years, and current drugs show high toxicity and poor efficacy.
Blood-stream stages of T. brucei are entirely dependent on glycolysis as a source of ATP, and the tricarboxylic acid cycle and oxidative phosphorylation are both repressed. Glycolysis in axenically cultured T. cruzi, representing the intracellular pathogenic stage, is also essential for these parasites. […] Previous studies have shown that the glycolytic enzyme, phosphoglycerate mutase (PGAM), is a viable target for drugs to kill these parasites. […] Furthermore, the cobalt centers present within PGAM are only found in trypanosomatid and plant PGAMs, and are known to be required for activity, thereby providing an additional target. Moreover, trypanosomatid PGAMs are completely different from the enzyme that performs the same function in humans: the parasite and host enzymes share no structural or even mechanistic features; specificity is therefore unlikely to be an issue.
NCGC Assay Protocol Summary:
Briefly, 3ul of substrate buffer (all columns) are dispensed into Greiner white solid bottom 1536-well assay plates. Compounds are then transferred via Kalypsys pin tool equipped with 1536-pin array (10nl slotted pins, V&P Scientific, San Diego, CA). Following addition of compound, 1ul of Lm PGAM (1.25nM final concentration, columns […]) is added to initiate the reaction; columns 3-4 receive only TEA buffer as negative controls. The plates are then incubated at room temperature for 45 minutes. Kinase-GloPlus reagent is added (2ul) and plates incubated for 10 minutes, before being transferred to a ViewLux high-throughput CCD imager (PerkinElmer) wherein single end-point measurements of luminescence are acquired using a clear filter. All reagents are diluted in an assay buffer consisting of 100 mM TEA (pH 7.6), 5 mM MgCl2 and 0.01% Tween-20.

Chain of phosphoglycerate mutase (Leishmania major) (Q4Q090 1-553): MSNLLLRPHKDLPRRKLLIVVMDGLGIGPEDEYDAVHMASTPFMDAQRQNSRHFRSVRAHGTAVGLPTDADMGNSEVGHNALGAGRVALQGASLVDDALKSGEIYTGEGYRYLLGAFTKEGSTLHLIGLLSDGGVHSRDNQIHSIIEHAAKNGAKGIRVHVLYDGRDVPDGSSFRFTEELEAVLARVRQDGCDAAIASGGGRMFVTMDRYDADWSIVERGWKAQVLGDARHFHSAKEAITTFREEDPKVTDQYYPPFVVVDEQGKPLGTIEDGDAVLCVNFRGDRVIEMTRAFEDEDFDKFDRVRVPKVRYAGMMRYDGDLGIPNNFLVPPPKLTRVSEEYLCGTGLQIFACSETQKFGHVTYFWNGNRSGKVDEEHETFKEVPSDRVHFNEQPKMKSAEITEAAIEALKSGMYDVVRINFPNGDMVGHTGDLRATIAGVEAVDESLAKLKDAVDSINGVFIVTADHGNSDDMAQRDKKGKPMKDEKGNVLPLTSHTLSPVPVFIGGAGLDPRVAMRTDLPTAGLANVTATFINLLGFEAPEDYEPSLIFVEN

Row | SMILES | outcome
1 | CCN(CC)CCCN(c1ccccc1)C1Cc2ccccc2C1 | inactive
2 | CCN(Cc1ccncc1)C(=O)C(CO)c1ccccc1 (stereo not given) | inactive
3 | O=C1NCN(c2ccccc2)C12CCN(CCCC(c1ccc(F)cc1)c1ccc(F)cc1)CC2 | inactive
4 | Cc1nc2c([nH]1)c(=O)n(C)c(=O)n2Cc1ccco1 | inactive
5 | CCCCNc1c(C(=O)OCC)c(C)nc2c1cnn2CC | inactive
6 | CC(C)NNC(=O)c1ccncc1 | inactive
7 | COc1cc(C(=O)OCCCN2CCCN(CCCOC(=O)c3cc(OC)c(OC)c(OC)c3)CC2)cc(OC)c1OC | inactive
8 | CCCN1C[C@H](CSC)C[C@@H]2c3cccc4[nH]cc(c34)C[C@H]21 | inactive
9 | CCCCCCCC/C=C\CCCCCCCC(=O)NCc1ccc(O)c(OC)c1 | inactive
10 | CCCN(CCC)CCc1cccc2c1CC(=O)N2 | inactive
11 | Cc1ccc(Cl)c(Nc2ccccc2C(=O)O)c1Cl | inactive
12 | NC(Cc1ccc(Cl)cc1)C(=O)O (stereo not given) | inactive
13 | CN/C(=C\[N+](=O)[O-])NCCSCc1ccc(CN(C)C)o1 | inactive
14 | NC/C=C/C(=O)O | inactive
15 | CC(=O)[C@@]1(O)CC[C@H]2[C@@H]3CCC4=CC(=O)CC[C@]4(C)[C@H]3CC[C@@]21C | inactive
16 | CCOC(=O)C1=C(C)NC(C)=C(C(=O)OC)C1c1cccc([N+](=O)[O-])c1 (stereo not given) | inactive
17 | C[N+](C)(C)CCOC(N)=O | inactive
18 | COc1ccc([C@@H]2Sc3ccccc3N(CCN(C)C)C(=O)[C@@H]2OC(C)=O)cc1 | inactive
19 | CCc1cccc(N(C)C(N)=Nc2cccc3ccccc23)c1 | inactive
20 | C[C@]12CCC(=O)C=C1CC[C@@H]1[C@@H]2C(=O)C[C@@]2(C)[C@H]1CC[C@]2(O)C(=O)CO | inactive

Row | SMILES | outcome
21 | CCC(=O)c1ccc2c(c1)N(CCCN(C)C)c1ccccc1S2 | inactive
22 | Nc1ncn([C@@H]2O[C@H](CO)[C@@H](O)[C@H]2O)c(=O)n1 | inactive
23 | CO[C@@]1(NC(=O)CSCC#N)C(=O)N2C(C(=O)O)=C(CSc3nnnn3C)CS[C@@H]21 | inactive
24 | FC(F)(F)c1ccccc1-n1ccnc1 | inactive
25 | CCCC(C(=O)OCCN(CC)CC)(c1ccccc1)c1ccccc1 | inactive
26 | COC(=O)[C@H]1[C@H]2C[C@@H]3c4[nH]c5cc(OC)ccc5c4CCN3C[C@H]2C[C@@H](OC(=O)c2cc(OC)c(OC)c(OC)c2)[C@@H]1OC | inactive
27 | C[n+]1cc2c3c(ccc2c2ccc4cc5c(cc4c21)OCO5)OCO3 | inactive
28 | CC1=C(C)C(=O)C(CCCCC#CCCCC#CCO)=C(C)C1=O | inactive
29 | CN1C[C@H](C(=O)N[C@]2(C)O[C@@]3(O)[C@@H]4CCCN4C(=O)[C@H](Cc4ccccc4)N3C2=O)C[C@@H]2c3cccc4[nH]cc(c34)C[C@H]21 | inactive
30 | OC(CCN1CCCCC1)(c1ccccc1)C1CCCCC1 (stereo not given) | inactive
31 | CCOC(=O)c1cnc2c(cnn2CC)c1NN=C(C)C | inactive
32 | CC(C)COCC(CN(Cc1ccccc1)c1ccccc1)N1CCCC1 (stereo not given) | inactive
33 | OCCN1CCN(CCCN2c3ccccc3C=Cc3ccccc32)CC1 | inactive
34 | CCN(CC)CC(=O)Nc1c(C)cccc1C | inactive
35 | CN(C)CCCN1c2ccccc2Sc2ccccc21 | inactive
36 | CCOC(=O)C1=C(C)NC(C)=C(C(=O)OC)C1c1cccc(Cl)c1Cl (stereo not given) | inactive
37 | Fc1ccc(C(c2ccc(F)cc2)N2CCN(C/C=C/c3ccccc3)CC2)cc1 | inactive
38 | CCCNC(C)C(=O)Nc1ccccc1C (stereo not given) | inactive
39 | NC(=O)c1ncn([C@@H]2O[C@H](CO)[C@@H](O)[C@H]2O)c1O | inactive
40 | C[C@@H](O)[C@H]1C(=O)N2C(C(=O)O)=C(SCCN=CN)C[C@H]12 | inactive
